Screening results: PubChem BioAssay, National Center for Advancing Translational Sciences (NCATS)
LDHA block – LDHA (human) enzyme inhibition; P00338; activity change, % (values are at about 110 or 230 µM); actives 0.15% (n = 480,000); purified LDHA, NADH/diaphorase-resazurin fluorescence; hits give low values; in the data active means activity change below about -30%; inconclusive means mostly about -25% to -30%;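 further: plate controls were DMSO wells for no effect and wells without enzyme for full effect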
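Enzyme activity of human lactate dehydrogenase 5 (2 nM; 0.06 mM NADH, 0.2 mM pyruvate, 5 min, RT) is measured via a resazurin/diaphorase fluorescence readout of residual NADH.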
PTHR1 agonist – agonists of human PTHR1 parathyroid hormone receptor; Q03431; HEK293 GP2 PTHR1 cells, GloSensor cAMP luminescence, 1 h; Potency, µM (highest dose often 115 µM), for the others: at the top dose activation, actives largely listed as activators; actives 0.075% (n = 410,000); AID 743266; further: potency means the concentration at half of the fitted maximal effect; nearly all actives have a fitted effect of over 55% in size
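HEK-293-derived GP2 cells expressing PTHR1 and a GloSensor cAMP reporter, 3,000/well, plated overnight, given luciferin plus IBMX (each 0.5 mM as added) for 1 h at 37 °C, then compound for 1 h at 37 °C. Luminescence was read after 15 min at room temperature.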
Vif-APOBEC3G blk – Vif-A3G binding inhibition | Q9HC16 | HeLa A3G-eYFP + Vif (tagged APOBEC3G with the HIV-1 protein that degrades it), YFP fluorescence, overnight | Potency, µM (doses to about 46.1 µM), without a hit: at the highest dose activity, negative = active, actives largely listed as inhibitors | actives 0.076% (n = 410,000) | AID 602310; further: potency means the concentration at half of the fitted maximal effect; on the % scale 0 is the no-effect control and ±100 the full control effect; nearly all actives have a fitted effect of over 60% in size
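HeLa cells stably expressing Vif and C-terminally eYFP-tagged A3G, seeded overnight at 37 deg C, then exposed to compound by pintool overnight at 37 deg C. Rise in yellow fluorescence (Ex 488/Em 500-530, Acumen) marks blocked Vif-driven A3G degradation.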
Vif-APOBEC3F blk – Vif-A3F binding inhibition; HeLa A3F-eYFP + Vif (tagged APOBEC3F with the HIV-1 protein that degrades it), YFP fluorescence increase; Potency, µM (titrated, usually from 46.1 µM), for the others: at the highest dose activity, negative = active; actives 0.2% (n = 390,000); further: potency means the concentration at half of the fitted maximal effect; % of control where 0% means no effect; nearly all actives have a fitted effect of over 65% in size
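Fluorescence increase (Ex 488/Em 500-530) after overnight compound treatment at 37 deg C flags inhibition of Vif-driven A3F-eYFP loss in stable HeLa A3F-eYFP/Vif cells seeded overnight beforehand.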
PINK1 expr mod – modulators of PINK1 expression | PINK1 immunofluorescence, high-content cytometry, 24 h | Potency, µM (doses to about 76.6 µM), for inactives: at the top dose activation (PINK1 increase), usual class: activators | actives 0.2% (n = 410,000) | AID 624263; active means well fitted activation curve with a large enough effect; inconclusive means small, poorly fitted or top-dose-only effect; cell line not stated here; further: potency means the concentration at half of the fitted maximal effect; % of control where 0% means no effect; nearly all actives have a fitted effect of over 65% in size
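PINK1 protein level read as immunofluorescence by microplate cytometer in a fixed, stained stable cell line after 24 h exposure to five compound concentrations, with CCCP as control.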
mIDH1 inhibitor – blocks human mutant IDH1 R132H enzyme | Potency, µM (top dose mostly 76.6 µM), inactives show at the highest dose activity change, negative = inhibition, most hits filed as inhibitors | O75874 | actives 0.093% (n = 390,000) | IDH1-R132H enzyme, NADPH consumption, diaphorase/resazurin fluorescence; further: potency means the concentration at half of the fitted maximal effect; on the % scale 0 is the no-effect control and ±100 the full control effect; nearly all actives have a fitted effect of over 65% in size
Target sequence (O75874 whole entry R132H, stated change not applied): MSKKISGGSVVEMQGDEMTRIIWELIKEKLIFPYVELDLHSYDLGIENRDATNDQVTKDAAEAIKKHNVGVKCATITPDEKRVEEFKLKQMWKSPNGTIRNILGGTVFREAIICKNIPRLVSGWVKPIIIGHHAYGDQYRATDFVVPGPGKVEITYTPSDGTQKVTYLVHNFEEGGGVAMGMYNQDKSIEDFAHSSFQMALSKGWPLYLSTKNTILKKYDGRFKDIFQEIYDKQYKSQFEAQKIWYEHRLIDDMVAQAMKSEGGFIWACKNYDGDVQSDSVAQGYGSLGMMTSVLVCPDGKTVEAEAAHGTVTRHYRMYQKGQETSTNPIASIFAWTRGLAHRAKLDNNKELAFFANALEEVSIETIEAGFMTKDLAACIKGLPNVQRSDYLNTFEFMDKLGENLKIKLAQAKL
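IDH1-R132H (0.5 ug/mL dispensed) in pH 7.5 Tris buffer was preincubated 30 min with compound, then given a substrate mix of 0.016 mM NADPH and 2 mM alpha-KG for 80 min at room temperature; remaining NADPH was read by diaphorase/resazurin fluorescence.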
An asterisk follows results filed as active; i = inactive; ? = inconclusive; / = no result given; ! = a repeat was not active; [ ] = remark or other dose. An excerpt weighted towards active compounds, which were near 0.59% of everything screened. Unless noted, the call rests on the fitted dose curve; in most records, active means well fitted curve in the direction sought with a large enough effect; inconclusive means small, poorly fitted or top-dose-only effect, or another doubt; inactive means no such curve, though single readings can be large; an effect the other way counts as inactive or inconclusive.

SMILES	LDHA block	PTHR1 agonist	Vif-APOBEC3G blk	Vif-APOBEC3F blk	PINK1 expr mod	mIDH1 inhibitor
CCN(CC(=O)Nc1ccc2c(c1)OCCO2)CC(=O)Nc1ccccc1C(F)(F)F	-46*	-5%	-3%	-1%	0%	11%
CCCn1c2c(c(=N)c3c1CCC3)CCC2	-13	-38%	4%	0%	1%	2%
O=S(=O)(Nc1nc2ccccc2nc1N1CCN(c2ccccc2)CC1)c1ccc(F)cc1	-12	-31%	?	22µM*	15%	-1%
CC(=O)N1CCN(C(=O)CCc2ncc(-c3ccccc3)o2)CC1	5	/	/	/	/	/
CC(/C=C/c1ccc(N(C)C)cc1)=N\N=C(/N)SC1CC(=O)N(c2ccc(C(=O)O)cc2)C1=O (stereo not drawn)	1	i	-15%	25µM*	?	1%
OCCCN1CCN(CCCOc2ccccc2-c2ccccc2)CC1	-2	-3%	1%	4%	3%	2%
CC1CCC(N(C)C(=O)c2cc3ccccc3oc2=O)CC1 (stereo not drawn)	0	/	/	/	/	/
CC(C(=O)NC(=O)NC12CC3CC(CC(C3)C1)C2)n1cnc2c1c(=O)n(C)c(=O)n2C (stereo not drawn)	-31*	/	/	/	/	/
Cc1ccc(C(C#N)c2ccc3c(C(F)(F)F)cc(C(F)(F)F)nc3n2)cc1 (stereo not drawn)	0	-22%	-1%	2%	8.9µM*	-1%
Cc1c(N=N/C(C(=O)Nc2ccccc2)=C(/O)c2ccccc2)c(=O)n(-c2ccccc2)n1C	3	-12%	-3%	10µM*	2%	-5%
Cc1ccc(NC(=O)c2sc3nc4c(cc3c2N)CN(C(C)C)CC4)cc1	-2	/	/	/	/	/
Nc1nc(N2CCN(c3ccccn3)CC2)nc2ccccc12	-30*	-2%	0%	-6%	5%	0%
COc1cc(/C=C/c2nc(C#N)c(NCCCN(C)C)o2)cc(OC)c1OC	-5	/	/	/	/	/
O=C(CSc1nc2ccccc2s1)c1cc2ccccc2o1	-1	i	?	25µM*	-4%[38.3 µM]	3%
Cc1ccc(C)c(C(=O)COC(=O)c2cc(C)nc3ccccc23)c1	11	/	/	/	/	/
COc1cc(/C=C2\SC(=S)N(NC(=O)c3ccncc3)C2=O)ccc1O	1	-25%	-9%	-11%	-1%	-25%
Cc1ccc(CNC(=O)c2ccc(Cn3c(=O)c4ccccc4n(CC(=O)Nc4ccc(C)cc4)c3=O)cc2)cc1	-12	i	-6%	-8%	3%	-12%
CCCOc1ccc(/C=C(/C#N)c2nc3ccccc3[nH]2)cc1Br	2	/	/	/	/	/
CCc1ccc(C(=O)NC(=S)Nc2ccc(N3CCOCC3)cc2)cc1	-1	-68%	1%	10µM*	9%	-1%
Cc1ccc2nc(NS(=O)(=O)c3ccc(Cl)cc3)c(Nc3ccc(C(=O)O)cc3)nc2c1	4	-7%	-3%	4.5µM*	0%	-7%
Cc1ccc2c(c1)Sc1c(ccc3ccccc13)N2	5	i	?	22µM*	2%	0%
O=[N+]([O-])c1ccc(N/N=C\c2cccn2-c2ccccc2)nc1	-3	?	11µM*	?	-3%	-1%
CCN1C(=O)/C(=C/C=C2/Sc3ccccc3N2CCO)SC1=S	-5	i	-11%	-30%	-1%	20%
COc1cccc(-c2ocnc2C(=O)NCc2cc(OC)ccc2OC)c1	8	/	/	/	/	/
CCCN1CCc2c(sc(NC(=O)c3ccc(S(=O)(=O)N(C)c4ccccc4)cc3)c2C(N)=O)C1	-4	0%	?	6.3µM*	16%	-7%
SMILES	LDHA block	PTHR1 agonist	Vif-APOBEC3G blk	Vif-APOBEC3F blk	PINK1 expr mod	mIDH1 inhibitor
CC(C)(C)CC(C)(C)c1ccc(O)c(CN2CCN(CCC#N)CC2)c1	7	0%[57.5 µM]	-6%	4%	12%	8%
COc1cccc(-c2nc(CS(=O)(=O)CC(=O)Nc3cccc(C(F)(F)F)c3)c(C)o2)c1	-30*	/	/	/	/	/
O=C(O)CN1C(=O)/C(=C\c2cc(Br)ccc2OCc2ccc(Cl)cc2)SC1=S	-40*	-18%	-12%	-7%	-1%	?
NCCCC[C@H]1NC(=O)[C@H](CCC(=O)O)NC(=O)c2cc([N+](=O)[O-])cc(I)c2OCC[C@@H](C(N)=O)NC1=O	-40*	-7%	0%	-2%	0%	22%
COc1cc(CNCc2ccc(SC)cc2)cc(OC)c1	-31*	-11%	0%	11%	4%	-1%
O=C(Nc1ccc(-n2cccn2)c(F)c1)C1CCCN(C(=O)c2ccco2)C1 (stereo not drawn)	5	/	/	/	/	/
O=C(Nc1ncccn1)c1ccc(Cl)c([N+](=O)[O-])c1	0	50µM*	?	-3%	1%	-2%
O=C(/C=C/Nc1ccc(F)cc1)C(F)(F)F	1	/	/	/	/	/
CCOC(=O)/C=C(\C)Sc1cc(O)c2ccccc2c1O	17	-45%	?	22µM*	8%	26%
Cc1c(C(=O)OC/C(O)=C(\C#N)c2nc3ccccc3[nH]2)oc2ccccc12	1	-10%	?	22µM*	2%	1%
COc1ccccc1NC(=O)c1sc2ncn(CC(=O)Nc3ccccc3)c(=O)c2c1C	-5	-13%	-3%	25µM*	-1%	-6%
Cn1nc(C(=O)OCC(=O)Nc2ccc(S(=O)(=O)N3CCCCC3)cc2)c2ccccc2c1=O	-2	/	/	/	/	/
Cc1c(C)c(C)c(S(=O)(=O)Nc2ccc(F)c(C(=O)O)c2)c(C)c1C	16	/	/	/	/	/
COc1cccc(-n2cnnc2SC(C)C(=O)Nc2ccc(C(C)C)cc2)c1 (stereo not drawn)	-20	/	/	/	/	/
Cc1nnc(N/N=C/c2cc([N+](=O)[O-])c(N3CCC(C)CC3)cc2N2CCC(C)CC2)n1N	68	28µM*	-19%	0%	-2%	14%
CCN1CCc2c(sc(NC(=O)c3ccc(S(=O)(=O)N(C)C4CCCCC4)cc3)c2C(N)=O)C1	2	i	?	?	-5%	-1%
Cc1cc(SCC(=O)NCC(=O)N(C)C)nc2c(C)cccc12	1	/	/	/	/	/
CN1/C(=C/c2cccc[n+]2CCO)Sc2ccccc21	?	22%	-8%	8%	0%	2%
COC(=O)C1=C(C)N(Cc2ccco2)C(=O)/C1=C\c1ccc([N+](=O)[O-])cc1	1	-38%	?	3.2µM*	2%	3%
CCC1CCCCN1C(=O)Cn1c(=O)n(-c2ccc(F)c(C)c2)c(=O)c2sccc21 (stereo not drawn)	-39*	/	/	/	/	/
c1ccc(-c2ccccc2OCCCCn2ccnc2)cc1	-37*	-37%	1%	-7%	3%	-12%
COc1ccc(/C=C/C(=O)Oc2ccc(OC)cc2)cc1	4	/	/	/	/	/
